Results on six compounds are retold here after PubChem BioAssay (NCATS).

Inconclusive results are not listed. Calls of active or inactive are those of the source. Calls follow the shape of the dose curve; as a rule, active = well fitted curve in the direction sought with a large enough effect; inconclusive = small, poorly fitted or top-dose-only effect, or another doubt; inactive = no such curve, though single readings can be large; an effect the other way counts as inactive or inconclusive.

Assay [1] can be described thus: OV-KATE Cancer Cell Toxicity qHTS against the NCATS CANVASS Library (AID 1347345). Also: potency is read from the fitted curve at half-maximal effect. An outline of the steps:
(§1)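 In this cytotoxicity screen, 1000 cells per well rested 4 hours, then received compound (11 concentrations) for a 72-hour incubation; an ATP-dependent luminescent signal (CellTiter-Glo) was the endpoint.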
For orientation: qHTS replaces the single test concentration by a dilution series.

Assay [2] in a line: HPAF-II Cancer Cell Toxicity qHTS against the NCATS CANVASS Library (AID 1347346). Also: nearly all actives have a fitted effect of over 55% in size. Also: potency is read from the fitted curve at half-maximal effect. An outline of the steps:
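Using 1000 HPAF-II cells per well, we titrated compounds over 11 concentrations for 72 h at 37 degrees C/5% CO2, with bortezomib as control. Cell survival was quantified by CellTiter-Glo luminescence.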

Assay [3] in a line: OV-SAHO Cancer Cell Toxicity qHTS against the NCATS CANVASS Library (AID 1347348). Also: nearly all actives have a fitted effect of over 55% in size. Also: potency is read from the fitted curve at half-maximal effect. An outline of the steps:
as §1

A short description of assay [4]: U-118MG Cancer Cell Toxicity qHTS against the NCATS CANVASS Library (AID 1347351). Also: potency is read from the fitted curve at half-maximal effect. An outline of the steps:
as §1

A short description of assay [5]: HPAF-II 24hr Apoptosis Induction qHTS against the NCATS CANVASS Library (AID 1347356). An outline of the steps: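 Using an 11-point qHTS format, HPAF-II cells in DMEM/10% FBS received compounds for 24 h; doxorubicin titration as control. Caspase-3/7 activity quantified by DEVD-luciferase luminescence.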
Assay [6] can be described thus: HPAF-II 12hr Apoptosis Induction qHTS against the NCATS CANVASS Library (AID 1347358). An outline of the steps: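 Twelve-hour compound exposure of HPAF-II cells in DMEM with 10% FBS, then luminescent Caspase-Glo 3/7 detection after 15 min at room temperature; doxorubicin control.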
Assay [7] in a line: HEK293 24hr Apoptosis Induction qHTS against the NCATS CANVASS Library (AID 1347359). Also: potency is read from the fitted curve at half-maximal effect. An outline of the steps: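 Caspase-3/7 activation measured as luminescence from the DEVD-based Caspase-Glo reagent, 15 min at room temperature, following 24-hour compound treatment of HEK293 cells.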
Assay [8] is described as follows: HPAF-II 18hr Apoptosis Induction qHTS against the NCATS CANVASS Library (AID 1347360). An outline of the steps: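 HPAF-II cells at 500/well were exposed for 18 h at 37 C to an 11-point compound series. Caspase-3/7 activity was read by Caspase-Glo luminescence after 15 min at RT.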
The target of assay [9] is Luciferin 4-monooxygenase (Photinus pyralis) (UniProt P08659). Nature of the assay: Firefly luciferase counterscreen qHTS: Assay Interference Panel against the NCATS CANVASS Library (AID 1347363). Also: series mostly up to about 57 µM. An outline of the steps: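 Luminescence inhibition readout: compounds (11-point qHTS) sat 15 min at room temperature with substrate mix (0.013 mM luciferin and ATP), then firefly luciferase was added and signal read 5 min later.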
Chain of Luciferin 4-monooxygenase (Photinus pyralis) (P08659 whole entry, looked up): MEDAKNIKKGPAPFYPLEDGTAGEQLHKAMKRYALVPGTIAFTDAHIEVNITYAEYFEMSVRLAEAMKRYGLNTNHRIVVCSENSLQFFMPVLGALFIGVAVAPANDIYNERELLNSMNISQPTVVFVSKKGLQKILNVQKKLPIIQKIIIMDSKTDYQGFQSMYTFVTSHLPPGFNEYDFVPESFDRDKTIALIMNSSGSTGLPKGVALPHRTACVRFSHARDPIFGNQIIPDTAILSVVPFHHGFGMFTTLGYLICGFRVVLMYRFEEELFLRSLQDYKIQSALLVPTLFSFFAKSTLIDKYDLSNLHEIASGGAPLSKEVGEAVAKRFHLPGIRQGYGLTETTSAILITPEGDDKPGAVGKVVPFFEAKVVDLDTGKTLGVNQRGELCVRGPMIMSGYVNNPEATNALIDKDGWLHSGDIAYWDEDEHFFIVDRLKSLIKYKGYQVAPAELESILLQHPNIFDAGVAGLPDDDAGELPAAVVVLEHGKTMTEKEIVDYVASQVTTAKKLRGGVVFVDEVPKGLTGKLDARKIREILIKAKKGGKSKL

Assay [10] in a line: qHTS for ATAD5 Agonist screened against the NCATS CANVASS Library (AID 1347367).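 Also: luciferase reporter driven by ATAD5 which rises upon DNA damage.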 An outline of the steps:
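Luciferase reporter under ATAD5 control, stably integrated in HEK293T cells (2000/well). Compounds (11 points) incubated 16 h at 37C; viability read first by CellTiter-Fluor, then luminescence reporting ATAD5 activation. MMS positive control.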

The nature of assay [11]: MCF7 Cancer Cell Toxicity qHTS against the NCATS CANVASS Library (AID 1347369). An outline of the steps:
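MCF7 cells (500/well) were exposed 72 h at 37 °C to compounds in an 11-point series. Viability was read as ATP content by CellTiterGlo luminescence.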

The nature of assay [12]: qHTS for ATAD5 Antagonist screened against the NCATS CANVASS Library (AID 1347370).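 Also: HEK293T cells carrying an ATAD5 luciferase reporter co-treated with 10 µM 5-fluorouridine; series mostly up to about 46 µM; nearly all actives have a fitted effect of over 65% in size.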 An outline of the steps: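 HEK293T-ATAD5 luc reporter, 2000 cells/well; 5hr attach; cpd + 10 uM 5-FUrd; 16hr 37C, 5% CO2. Readouts: CellTiter-Fluor fluorescence (1hr), then Amplite luciferase luminescence (30min RT).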
The nature of assay [13]: J3T Cancer Cell Toxicity qHTS against the NCATS CANVASS Library (AID 1347371).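 Also: J3T is a canine glioma cancer cell line seeded at 500 cells per well; series mostly up to about 46 µM.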 An outline of the steps:
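ATP-based cytotoxicity in canine J3T cells: 72 hr exposure at 37C, 11-point titration, CellTiterGlo luminescent detection.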

For assay [14], the target named is Nuclear receptor subfamily 1 group I member 3 (Homo sapiens) (UniProt Q14994). In words: qHTS for Constitutive Androstane Receptor (CAR) Agonist screened against the NCATS CANVASS Library (AID 1347373).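 Also: every well also contained 1.5 µM PK11195 alongside the test compound.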 An outline of the steps:
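In an 11-point concentration series, compounds were incubated 24hr with HepG2 cells carrying hCAR and a CYP2B6-2.2kb reporter, with PK11195 at 1.5uM final. A CellTiter-Fluor viability read preceded the ONE-Glo luminescence read.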

Assay [15] can be described thus: 10-beta competent E. coli microbial cell viability qHTS against the NCATS CANVASS Library (AID 1347376). Also: series mostly up to about 46 µM. An outline of the steps:
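Overnight 37C exposure of 10-beta E. coli (0.2 OD) to an 11-point concentration series; ATP-based luminescence after 20 min room-temperature reagent incubation; daunomycin as control.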

Assay [16] is described as follows: qHTS for H2AX Agonists against the NCATS CANVASS Library (AID 1347378). An outline of the steps: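 CHO-K1 cells (1000/well, overnight at 37C) exposed to compounds at several concentrations for 3 hr at 37C, 0.76% DMSO final. Lysates read by TR-FRET (phospho-H2AX S139 Eu-cryptate antibody / H2AX-d2 antibody) after 24 hr at room temperature; 665/615 nm ratio.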
Assay [17] in a line: qHTS for Inflammasome Signaling Inhibitors: IL-1-beta AlphaLISA screen against the NCATS CANVASS Library (AID 1347379).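 Also: human THP-1 cells primed with LPS then triggered with ATP.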 An outline of the steps:
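THP-1, 1 hr compound pre-incubation, then LPS 250 ng/mL + ATP 1.25 mM (final); 16 hr total with compound; IL-1B AlphaLISA, ex 680/em 615 nm; 11-point qHTS, up to 57.5 uM final.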

Assay [18] in a line: Cytotoxicity qHTS for assessment of Hepg2 cells membrane integrity screened against the NCATS CANVASS Library (AID 1347387). An outline of the steps:
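Membrane damage in HepG2 monolayers was estimated from released LDH, measured with CytoTox-ONE (ex 560/em 590 nm), after 5 hr treatment across 0.59 nM - 46 uM final.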

Assay [19] can be described thus: Vero-766 cells viability qHTS against the NCATS CANVASS Library: Counterscreen for Zika virus inhibition assay (AID 1347394). Also: nearly all actives have a fitted effect of over 60% in size. Also: potency is read from the fitted curve at half-maximal effect. An outline of the steps: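 Vero 766 cells (1000/well), without Zika virus, were exposed to compounds for 72 h at 37C. Viability was measured by CellTiter Glo luminescence. Media-only wells served as 100% inhibition.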
Assay [20] is described as follows: Viability qHTS for inhibitors of the SERCaMP assay screened against the NCATS CANVASS Library (AID 1347400). Also: nearly all actives have a fitted effect of over 70% in size. Also: potency is read from the fitted curve at half-maximal effect. An outline of the steps:
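Measures loss of viability in SERCaMP reporter SH-SY5Y cells treated for 48 h with compounds; luminescent ATP detection by CellTiter-Glo.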

Chain of Nuclear receptor subfamily 1 group I member 3 (Homo sapiens) (Q14994 whole entry, looked up): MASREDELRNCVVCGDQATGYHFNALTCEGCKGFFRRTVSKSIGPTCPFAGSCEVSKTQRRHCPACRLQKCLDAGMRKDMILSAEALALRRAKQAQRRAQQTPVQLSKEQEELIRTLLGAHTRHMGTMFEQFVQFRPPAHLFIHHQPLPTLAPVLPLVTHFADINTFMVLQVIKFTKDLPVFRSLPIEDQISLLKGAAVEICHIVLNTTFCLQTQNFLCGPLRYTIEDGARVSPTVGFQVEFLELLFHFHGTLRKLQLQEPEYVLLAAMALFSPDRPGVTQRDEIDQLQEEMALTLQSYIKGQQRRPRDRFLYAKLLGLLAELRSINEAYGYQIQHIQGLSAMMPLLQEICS

As to `C[C@@H]1O[C@@H](O[C@@H]2[C@@H](O)[C@H](O[C@@H]3[C@@H](O)[C@@H](O)C(O[C@H]4[C@H](OC(=O)[C@]56CCC(C)(C)C[C@H]5C5=CCC7[C@@]8(C)C[C@H](O)[C@H](O[C@@H]9C[C@H](CO)[C@@H](O)[C@H](O)[C@H]9O)[C@@](C)(CO)C8[C@H](O)C[C@@]7(C)[C@]5(C)CC6)OC[C@H](O)[C@@H]4O)O[C@H]3C)OC[C@H]2O)[C@H](O)[C@H](O)[C@H]1O` (some centres not stated), the Potency result in [1], in assay [2], in assay [3], in assay [4], in assay [6] and in [7] was “inactive” each time. The Potency entry in [8], in [9], in assay [10], in [11], in assay [12] and in assay [13] was “inactive” throughout. The Potency result in assay [16], in assay [17], in assay [19] and in [20] was “inactive” throughout. Further, the result in [5], in [14], in assay [15] and in [18] was inactive.
As to `CC(C)=CCC[C@@H](C)[C@@H]1CC[C@@]2(C)C[C@H]3C(C)=CC(=O)[C@@H]3/C(C=O)=C\C[C@H]12`, the Potency is 9.41 µM (active) in [1]; 5.95 µM (active) in assay [2]; 10.6 µM (active) in assay [3]; 7.49 µM (active) in assay [4]; 26.4 µM (active) in assay [7]; 17.2 µM (active) in [17]. Moreover, the Potency was 20.9 µM (active) in assay [19] and 42.8 µM (active) in assay [20]. Moreover, the Potency entry in assay [9], in assay [10] and in assay [16] was “inactive” throughout. In addition, the compound was called inactive in assay [14], in assay [15] and in [18].
Regarding `C=C1[C@H]2CC[C@@]3(C=CC(=O)[C@@](C)(CCC(=O)Nc4c(O)ccc(C(=O)O)c4O)C3C2)[C@H]1O` (some centres not stated), the Potency entry in assay [1], in assay [2], in assay [3], in [4], in assay [6] and in assay [7] was “inactive” in each case. The Potency entry in [8], in assay [9], in [10], in assay [11], in assay [12] and in assay [13] was “inactive” throughout. Further, the Potency entry in assay [16], in assay [17], in assay [19] and in assay [20] was “inactive” in each case. Moreover, the compound was classed as inactive in assay [5], in [14], in [15] and in assay [18].
Take `C[C@@]12CCC[C@@](C)(C(=O)O)[C@H]1C[C@@H](O)[C@]13C[C@H]4C[C@H](O[C@@]4(C)C1)[C@@H]23`: the Potency result in [1], in [2], in assay [3], in [4], in assay [6] and in assay [7] was “inactive” throughout. The Potency entry in assay [8], in assay [9], in assay [10], in [11], in [12] and in assay [13] was “inactive” each time. Further, the Potency result in assay [16], in assay [17], in assay [19] and in [20] was “inactive” each time. For the same compound, the result in assay [5], in assay [14], in [15] and in assay [18] was inactive.
Regarding `CC[C@@H]1C[C@@]2(CC)OC(=O)[C@@]3(CC)OC(=O)[C@@H]1[C@@H]23`, the Potency entry in assay [1], in [2], in [3], in assay [4], in [6] and in assay [7] was “inactive” in each case. In addition, the Potency result in assay [8], in assay [9], in assay [10], in assay [11], in [12] and in assay [13] was “inactive” throughout. For the same compound, the Potency result in assay [16], in [17], in assay [19] and in assay [20] was “inactive” each time. Further, the compound was classed as inactive in assay [5], in assay [14], in assay [15] and in assay [18].
With `CC1(C)C=Cc2c(ccc3c2OC[C@@H](c2ccc(O)cc2O)C3)O1`, the Potency result in assay [1], in assay [2], in assay [3], in [4], in [6] and in assay [7] was “inactive” each time. The Potency result in [8], in assay [10], in assay [11], in assay [12], in [13] and in assay [16] was “inactive” each time. For the same compound, the Potency entry in assay [17], in assay [19] and in [20] was “inactive” in each case. The call in assay [5], in [15] and in assay [18] was inactive.
